Source: PubChem (National Center for Advancing Translational Sciences (NCATS))
Luc counter – counter-screen: inhibitors of Kinase-Glo firefly luciferase | Q27757 | Kinase-Glo luciferase, ATP luminescence, 8 min | Potency, µM (highest dose often 38.3 µM), actives largely listed as inhibitors | actives 0.28% (n = 200,000) | AID 1379; active means well fitted curve in the direction sought with a large enough effect; inconclusive means small, poorly fitted or top-dose-only effect, or another doubt; inactive means no such curve, though single readings can be large; an effect the other way counts as inactive or inconclusive; further: nearly all actives have a fitted effect of over 60% in size
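Inhibition of Kinase-Glo luciferase light generation was assessed at 10 uM ATP in pH 7.2 imidazole buffer, with luminescence measured after eight minutes at ambient temperature.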
LMNA splice mod – LMNA splicing modulation | HeLa LMNA splicing GFP/RFP minigene ratio, 48 h | AID 1487 | actives 0.01% (n = 200,000) | Potency, µM (series often up to 46.1 µM), usual class: inhibitors; active means well fitted inhibition curve with a large enough effect in the signal ratio, with a control signal flat, not every such curve was filed as active; inconclusive means small, poorly fitted or top-dose-only effect, or effect the other way, or a change in a side signal; the % refers to the signal ratio
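S3 HeLa cells stably expressing lamin A-EGFP splicing minigene plus DsRed2, 600 cells/well, 48 h compound exposure at 37C. Laser-scanning cytometry; analysed as GFP (500-530 nm)/RFP (575-640 nm) total intensity ratio; 0.5% DMSO vehicle.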
HPGD block – HPGD (human) dehydrogenase inhibition; Potency, µM, actives largely listed as inhibitors; purified HPGD, NADH fluorescence kinetic, PGE2 substrate; actives 4.3% (n = 150,000)
Target sequence (P15428 whole entry, looked up): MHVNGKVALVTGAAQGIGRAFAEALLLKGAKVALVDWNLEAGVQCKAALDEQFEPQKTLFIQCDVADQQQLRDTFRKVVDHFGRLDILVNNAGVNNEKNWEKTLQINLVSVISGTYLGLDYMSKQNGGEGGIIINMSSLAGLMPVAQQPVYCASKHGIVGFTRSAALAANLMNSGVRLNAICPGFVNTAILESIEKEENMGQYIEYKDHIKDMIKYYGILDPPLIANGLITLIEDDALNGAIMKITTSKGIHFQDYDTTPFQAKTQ
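NADH formation kinetics: reaction with 30 uM PGE2 and 1 mM NAD+ (final), 20 nM enzyme, Tris-HCl pH 8 with Tween 20, after 15 min compound preincubation at room temperature. Fluorescence change, last versus first of five reads.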
IMPase Li cell – membrane-permeable IMPase blocker, potentiated with lithium. CHO-M1 cells, IP1 TR-FRET (IP-One), carbachol + lithium. Potency, µM (top dose mostly 59.4 µM), usual class: inhibitors. actives 0.35% (n = 210,000); active means well fitted curve in the direction sought with a large enough effect; inconclusive means small, poorly fitted or top-dose-only effect, or another doubt; inactive means no such curve, though single readings can be large; an effect the other way counts as inactive or inconclusive;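 further: IP1 builds up when IMPase is blocked and the TR-FRET signal falls; nearly all actives have a fitted effect of over 50% in size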
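Concentration–response in CHO-M1 cells, lithium-potentiated; 30 min at 37C. IP1 detected by competitive TR-FRET after 10 min lysis at RT. Hill-fitted AC50.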
ALDH1A1 block – ALDH1A1 (human) enzyme inhibition; Purified ALDH1A1, NADH fluorescence, propionaldehyde substrate; actives 7.3% (n = 220,000); Potency, µM (top dose mostly 75.3 µM), hits mostly inhibitors
A number is an active result; n = inactive; u = inconclusive; x = not tested or not shown; [ ] = remark or other dose. This is a sample that favours compounds with a hit; in the whole collection about 9% have one here. Unless noted, the call rests on the fitted dose curve; in most records, active means well fitted inhibition curve with a large enough effect (not every such curve was filed as active); inconclusive means small, poorly fitted or top-dose-only effect, or another doubt; inactive means no such curve, though single readings can be large or run the other way.

SMILES	Luc counter	LMNA splice mod	HPGD block	IMPase Li cell	ALDH1A1 block
CC(=O)c1cc(CN2CCN(C3CCN(C(C)C)CC3)C(CCO)C2)cs1 (stereo not drawn)	x	x	x	n	n
CCOc1ccccc1O[C@@H](c1ccccc1)[C@@H]1CNCCO1	n	x	n	n	u
O=C1COc2ccc(C(=O)c3ccccc3C(=O)NCc3ccccc3)cc2N1	n	n	n	n	n
CNc1ccc(/C=C/C(=O)c2ccc(C)cc2)cc1[N+](=O)[O-]	n	u	n	n	n
COc1cccc(CNC(=O)Cn2c(=O)oc3cc(S(=O)(=O)N4CCCCCC4)ccc32)c1	x	n	x	x	x
Cc1ccc(/C=C2/C(=O)N(c3ccccc3)C(=S)N2C)o1	n	n	n	n	3.98µM
COc1ccc(C2C(C(=O)NCc3ccccn3)CCC(=O)N2c2cc(OC)c(OC)c(OC)c2)cc1 (stereo not drawn)	n	n	x	n	n
CC1=NN(c2nc3ccccc3[nH]2)C(=O)/C1=C/N(C)C	1.58µM	u	x	n	n
COC(=O)c1sc(N2C(=O)C(=O)/C(=C(/O)c3ccccc3)C2c2ccco2)nc1C (stereo not drawn)	n	n	25µM	n	n
COc1cccc(CNC(=O)c2ccc(S(=O)(=O)N3CCCC3)cc2)c1	n	n	n	n	13µM
CCOCCCNC(=O)C1CCC(CNS(=O)(=O)c2cccc3nsnc23)CC1 (stereo not drawn)	n	n	25µM	n	n
CCOc1cccc(NC(=O)CSc2nc(C)c3c(c2C#N)CCCC3)c1	n	n	u	4µM	n
Cc1ccc(-c2noc(CSc3nnc(-c4ccncc4)n3-c3ccc(C)cc3)n2)cc1	n	n	n	n	n
O=C(CCS(=O)(=O)Cc1ccccc1)N1CCN(c2ccccc2)CC1	n	n	n	n	u
Cc1ccc(/C(C#N)=C\c2cn(C)c3ccccc23)cc1	n	u	n	n	n
COc1ccccc1C1CC(c2cccs2)=Nc2ccccc2S1 (stereo not drawn)	n	n	n	n	n
COc1ccc(C(=O)Nc2ccc(C3CC3(Cl)Cl)cc2)cc1 (stereo not drawn)	n	x	x	n	n
O=C(N/N=C\C=C\c1ccco1)c1cc(-c2ccc3ccccc3c2)n[nH]1	n	u	32µM	n	n
O=C(/C=C/c1ccccc1[N+](=O)[O-])N1CCN(c2ccccc2F)CC1	n	u	x	n	n
CCC(=O)N(CCC(c1ccc(C)cc1)c1ccco1)Cc1ccco1 (stereo not drawn)	x	x	x	x	22µM
C[C@@H]1C[C@H]2[C@H]3C[C@@H](F)C4=CC(=O)C=C[C@]4(C)[C@@]3(Cl)[C@@H](O)C[C@@]2(C)[C@@H]1C(=O)COC(=O)C(C)(C)C	n	n	n	n	n
Cc1c(Cl)c([N+](=O)[O-])nn1CCCC(=O)Nc1sc2c(c1C(N)=O)CCC(C)C2 (stereo not drawn)	n	n	5.01µM	n	n
CC1=c2c(oc3cc(O)c(Nc4c(C)cc(O)cc4O)c(C)c23)=CC(=O)C1=Nc1c(C)cc(O)cc1O	n[7.66 µM]	x	n	n	n[13.5 µM]
O=C(CNC(=S)NC(=O)c1ccc(Cl)cc1)c1ccccc1	n	n	n	10µM	8.9µM
CSCC[C@@H](Nc1nc(-c2ccccc2)nc2c1oc1ccccc12)C(=O)O	n	n	n	n	11µM
SMILES	Luc counter	LMNA splice mod	HPGD block	IMPase Li cell	ALDH1A1 block
COC(=O)c1c(-c2cccc(OC)c2)csc1N	n	u	n	n	25.1µM
COc1cccc(CN(C)CC(=O)Nc2ccccc2C(=O)Nc2ccccc2)c1OC	n	n	x	n	u
COc1cccc(N=CC2=C(O)CC(C)(C)CC2=O)c1	n	n	n	n	8.91µM
CC(=O)c1ccc(-c2nnc(CCC(=O)N(C)Cc3cccc4cnccc34)o2)s1	x	x	x	n	u
O=C1COc2ccc(C(=O)CSc3nnnn3-c3ccccc3)cc2N1	n	n	n	n	5µM
O=C(O)C1CCC(Cn2c(SCc3cc(=O)n4cc(Br)ccc4n3)nc3ccsc3c2=O)CC1 (stereo not drawn)	n	x	x	10µM	n
CN(c1ccc(C(=O)N2CCCCC2)cc1)S(C)(=O)=O	n	n	10µM	n	n
CCOc1ccccc1C(=O)N1CCC(n2nnc3cc(C(F)(F)F)ccc32)CC1	n	n	n	n	28µM
CCC(CO)NCc1ccc(-c2ccccc2)cc1 (stereo not drawn)	n	n	n	n	n
Cc1ccccc1NC(=S)NCc1ccco1	n	n	n	n	n
COc1ccc(C(=O)/C=C/NCc2ccc(F)cc2)cc1OC	x	x	x	x	22µM
CC1CC2(C)Oc3ccccc3C3OCC1(COC(=O)Nc1ccccc1)C(C)C32 (stereo not drawn)	n	x	n	n	n
CC1(C)CC(=O)C(C=NCCN2CCN(C3CC(=O)N(c4ccc(Br)cc4)C3=O)CC2)=C(O)C1 (stereo not drawn)	n	n	x	n	28.2µM
Cc1ccc(N=Nc2c(O)c(S(=O)(=O)O)cc3cc(S(=O)(=O)O)ccc23)c(C)c1	n[7.66 µM]	x	n	n	u
O=C(CCN1CCCCC1)N1CCc2c([nH]c3ccccc23)[C@H]1c1cccnc1	n[7.66 µM]	x	n	n	n[13.5 µM]
Cn1c(SCC(=O)c2ccccc2)nnc1-c1cnccn1	n	n	n	n	20µM
COc1cc(OC)c(C(=O)NCc2cccnc2)cc1OC	n	n	x	n	n
O=C(Nc1nnc(CCN2CCCCC2)s1)c1ccccc1Cl	n	n[9.22 µM]	x	n	n
CCc1cc2c(SCC(=O)NC(=O)c3cccn3C)ncnc2s1	n	n	x	n	n
CSc1ccccc1-n1nnnc1SCC(=O)Nc1cc(C)ccc1C	n	n	n	n	14.1µM
CCCCC/C=C\C/C=C\C/C=C\CC1OC1CCCC(=O)O (stereo not drawn)	n	x	n	n	n
COc1ccc(NC(=O)c2ccc(-c3nn(C)c(=O)c4ccccc34)cc2)cc1	n	u	x	n	n
Nc1nnc(SCCOc2cccc(Br)c2)s1	n	n	n	n	u
C/C(Cn1cnc([N+](=O)[O-])n1)=N\NC(=O)c1ccc(Br)cc1	n	n	n	n	14µM
O=C(c1ccco1)N(CCC(c1ccccc1)c1ccco1)Cc1ccc(F)cc1 (stereo not drawn)	n	u	n	n	14µM
SMILES	Luc counter	LMNA splice mod	HPGD block	IMPase Li cell	ALDH1A1 block
C/C(=N\OCC(=O)Nn1c(=O)[nH]c2ccccc2c1=O)c1ccccc1	n	n	n	n	n
O=C(c1nsc(Cl)c1Cl)N1CCCCC1	n	u	2.51µM	n	n
CCCN(CCC)C1=N/C(=C\c2ccco2)C(=O)N1c1ccccc1	n	n	u	n	14µM
CCOc1ccc(-c2nn[nH]n2)cc1	n	n	n	n	n
COc1ccc(NC(=O)CSc2nnc(Cc3cccn3C)n2-c2ccc(F)cc2)cc1	n	n	n	n	u
O=c1ccn(C2OC(COP(=O)(O)OP(=O)(O)OP(=O)(O)O)C(O)C2O)c(=O)[nH]1 (stereo not drawn)	n	n	n	n	n
C=CCCCCCCCCCCC/C=C/C(O)COC(C)=O (stereo not drawn)	n	u	n	n	n
COc1ccc(CCN2C(=NC(=O)CCC(=O)O)SC3CS(=O)(=O)CC32)cc1OC (stereo not drawn)	n	n	n	n	25µM
CC(C)C(OC(=O)c1cc2occc2n1C)C(=O)NCc1ccc2c(c1)OCO2 (stereo not drawn)	n	u	13µM	n	u
Cc1ccc(-c2nc3cccnc3o2)cc1NC(=O)COc1ccc(Cl)cc1C	n	n	u	6.3µM	n
O=C(NC(Cc1c[nH]c2ccccc12)c1nnc2n1CCCCC2)c1ccccc1 (stereo not drawn)	n	n	n	n	n
O=c1/c(=C/c2ccco2)sc2n1CN(c1ccccc1)CN=2	n	n	n	n	n
Cc1ccc(/C=C/C(=O)N2CCN(c3ncccn3)CC2)o1	n	n	20µM	n	3.5µM
